# Assay results as given in the supplement of paper PMC12350171.
# Counter-ions that a name gives are not always drawn.
# Test system: Haemophilus parainfluenzae
# Assay: growth AUC normalised to DMSO control (fraction of control); higher = less growth inhibition, active = hit call of the paper
# Conditions: 20 µM;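 active = AUC significantly below DMSO controls by Student t-fit with adjusted P under 0.01; inactive = not significantly reduced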
# How it was run: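 For the AUC endpoint, growth curves were integrated by the trapezoidal rule up to the exponential-to-stationary transition and normalised to DMSO controls on the same plate. The curves came from OD578 readings taken hourly for 24 h, in three biological replicates. Pathogens had been passaged anaerobically twice and inoculated at an OD578 of 0.01 into pre-reduced mGAM plates carrying 20 μM compound and 1% DMSO, sealed with breathable membranes. Medium for Haemophilus parainfluenzae also contained hemin and NAD.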
row,Compound,growth AUC normalised to DMSO control
1,Cc1c(NC(C)C)c(=O)n(-c2ccccc2)n1C [Isopyrin hydrochloride],0.967 (inactive)
2,CCS(=O)(=O)CCn1c([N+](=O)[O-])cnc1C [Tinidazole],0.987 (inactive)
3,CN1CCC[C@@H]1CCO[C@](C)(c1ccccc1)c1ccc(Cl)cc1 [Clemastine fumarate],0.973 (inactive)
4,C=CC(N)CCC(=O)O (configuration not stated) [Vigabatrin hydrochloride],1.02 (inactive)
5,CCn1cc(C(=O)O)c(=O)c2cc(F)c(N3CCN(C)CC3)cc21 [Pefloxacin],0.0557 (active)
6,CC(NCCC(c1ccccc1)c1ccccc1)c1ccccc1 (configuration not stated) [Fendiline hydrochloride],0.986 (inactive)
7,O=S(=O)(O)c1cc(O)ccc1O [Ethamsylate diethylammonium salt],0.98 (inactive)
8,O=P(O)(O)C(Cl)(Cl)P(=O)(O)O [Clodronate disodium],0.965 (inactive)
9,C=CC1=C(C(=O)O)N2C(=O)[C@@H](NC(=O)/C(=N\O)c3csc(N)n3)[C@H]2SC1 [Cefdinir],0.176 (active)
10,NS(=O)(=O)c1cc(Cl)c(Cl)c(S(N)(=O)=O)c1 [Dichlorphenamide],1.03 (inactive)
11,NCCCC[C@H](N[C@@H](CCc1ccccc1)C(=O)O)C(=O)N1CCC[C@H]1C(=O)O [Lisinopril],0.992 (inactive)
12,C[C@H](CCC(=O)O)[C@H]1CC[C@H]2[C@@H]3[C@@H](O)C[C@@H]4C[C@H](O)CC[C@]4(C)[C@H]3CC[C@]12C [Urosiol],1.01 (inactive)
